PubChem BioAssay AID488941 (The Scripps Research Institute Molecular Screening Center, 2010)
The other results are listed elsewhere or left out. Values without a mark were called inactive.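 Rule for the calls: active = mean activation above a set limit taken from an earlier procaspase-7 screen; inactive = the rest.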

Each compound was assayed against Caspase-7 (Homo sapiens) (UniProt P55210) (assay: procaspase-7 activators, counter-screen for procaspase-3 activator project, biochemical, absorbance, triplicate, human (AID 488941;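 note: 0% = DMSO wells and 100% = DMSO plus 5 µM procaspase-7 enzyme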)). Details: recombinant procaspase-7, Ac-DEVD-pNA absorbance; at 8.5 µM; active compounds read high; asp23/198/206-to-Ala mutant, cannot self-cleave.
Chain of Caspase-7 (Homo sapiens) (P55210 whole entry D23A/D198A/D206A): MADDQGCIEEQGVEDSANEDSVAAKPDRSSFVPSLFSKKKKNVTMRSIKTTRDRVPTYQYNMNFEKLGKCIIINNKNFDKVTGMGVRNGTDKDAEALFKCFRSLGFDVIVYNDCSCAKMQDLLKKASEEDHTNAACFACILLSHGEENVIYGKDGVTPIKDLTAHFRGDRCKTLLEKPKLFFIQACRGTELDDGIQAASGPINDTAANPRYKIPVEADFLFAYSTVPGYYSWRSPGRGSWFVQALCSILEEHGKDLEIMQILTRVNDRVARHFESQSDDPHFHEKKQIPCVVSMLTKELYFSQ

SMILES	activation
Oc1ccccc1C1=NN(c2ccccc2)C(c2ccccc2)C1 (stereo unspecified)	-21.3%
COc1ccc(-c2sc3ccc(OC)cc3c2C#Cc2ccccn2)cc1	6.29%
CN1CCN(CCCNC(=O)c2ccc(/C=C3\Oc4ccccc4N(Cc4ccc(Cl)cc4)C3=O)cc2)CC1	-19.9%
COc1ccc(CCNC(=O)COC(=O)c2ccc[nH]c2=O)cc1	3.85%
COC(=O)c1cnc(Nc2cc(C)ccc2OC)c2ccccc12	-21.2%
COC(=O)Cc1cc(=O)oc2c(C)c(O)ccc12	-20.2%
CCOc1ccc2nc(NCCNS(=O)(=O)c3ccccc3)c(C#N)cc2c1	-21%
O=C(CCNS(=O)(=O)c1ccccc1C(F)(F)F)NCc1ccc2c(c1)OCO2	1.59%
COc1ccccc1NS(=O)(=O)c1ccc(C(=O)N2CCN(c3ccccc3O)CC2)cc1	0.45%
COc1ccc2nc(Nc3nc4ccc(NC(C)=O)cc4s3)sc2c1	-1.13%
Cc1nn(C)cc1CNC(=O)Nc1ccc(Cl)cc1	1.34%
